Screens from PubChem.
Autofluor 339 – intrinsic fluorescence of library compounds, ex339/em460 – biochemical, MLSMR library, data from DPM-DC assay, artefact control, profiling panel; compound autofluorescence, ex339/em460 nm, NADH buffer; stronger effect = higher value; 1 = no-compound wells, NADH background; fluorescence fold increase at 10 µM; actives 5.5% (n = 65,000);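 active = at 10 µM, mean starting fluorescence two-fold or more over control wells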;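 also: signal is the first read of a kinetic run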
NADH coupling – inhibitors of PK/LDH coupling enzymes, profiling panel, artefact control, biochemical, MLSMR library; coupled PK/LDH NADH assays, four targets; IC50, µM (highest dose often 10 µM); actives 0.02% (n = 65,000); AID 774, 2007;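 active = single-dose screening hits from any of four coupled enzyme assays that gave an IC50 when retested across doses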;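 also: the DPM-DC format reads NADH fluorescence rather than 340 nm absorbance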
Spn PMK inh – S. pneumoniae PMK inhibitors, primary screen, biochemical, mevalonate pathway, pilot trial included. purified PMK, PK/LDH-coupled NADH absorbance 340 nm. actives 0.49% (n = 65,000). phosphomevalonate kinase (Streptococcus pneumoniae D39). inhibition, % at 10 µM;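 active = top-ranked compounds by inhibition in the single 10 µM screen, taking a fixed number of the strongest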
Spn DPM-DC inh – S. pneumoniae DPM-DC inhibitors, primary screen, biochemical, PK/LDH-coupled NADH fluorescence | actives 0.49% (n = 65,000) | purified DPM-DC | diphosphomevalonate decarboxylase (Streptococcus pneumoniae D39) | calls only at 10 µM;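 active = the 320 compounds with the highest percent inhibition in the single-dose primary screen, excluding strongly autofluorescent ones, cut at about 32% in these data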;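 also: kinetic rate of NADH fluorescence loss reporting ADP formed by the decarboxylase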
Spn MK inh – S. pneumoniae MK inhibitors, primary screen, biochemical, PK/LDH-coupled NADH absorbance. purified MK, PK/LDH-coupled NADH absorbance 340 nm. inhibition, % at 10 µM. actives 0.48% (n = 65,000). AID 555, 2006;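 active = ranked among the strongest by inhibition in the single 10 µM screen, a fixed top-ranked set picked for dose follow-up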
Abs 340nm – compound light absorbance at 340 nm, profiling panel, artefact control, biochemical, MLSMR library, data from PS, PMK, MK assays; AID 708, 2007; compound absorbance at 340 nm, fold over control; fold change at 10 µM; 65,000 tested, under 10 active;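 active = at 10 µM dose, initial 340 nm absorbance at least 2 fold that of control wells; inactive = change under 2 fold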;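 also: initial absorbance extrapolated from kinetic A340 decline of NADH oxidation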
Numbers stand for hits; n = inactive; x = no result given; + = active, no number; [ ] = remark or other dose. Rows were chosen to be rich in hits. Some 6.3% of all compounds tested hit in one or more screens of this group.

SMILES	Autofluor 339	NADH coupling	Spn PMK inh	Spn DPM-DC inh	Spn MK inh	Abs 340nm
NC(=O)c1c(NC(=O)CN2CCCC2)sc2c1CCCC2	n	n	n	n	n	n
CC(=O)c1ccc(NS(=O)(=O)Cc2ccccc2)cc1	n	n	n	n	n	n
Cc1cc(C)n2c(SCC(=O)N(C)C3CCS(=O)(=O)C3)nnc2n1 (stereo not given)	n	n	25.0	n	n	n
COC(=O)CSc1nc(C)c(C(C)=O)cc1C#N	n	n	n	n	n	n
O=C1CCC(C(=O)NC2(C(=O)NC3CCCCC3)CCCCC2)N1 (stereo not given)	n	n	n	n	n	n
O=C(Nc1cccc(F)c1)c1ccc2c(c1)OCO2	n	n	n	n	n	n
COC(=O)CN(c1ccccc1C)S(C)(=O)=O	n	n	n	n	n	n
COC(=O)C1=CN(C)C=C(C(=O)OC)C1c1ccc(O)c(OC)c1	n	n	n	n	n	n
Cc1ccc(N2Cc3ccccc3OC(C)C2=O)cc1 (stereo not given)	n	n	n	n	n	n
O=C(CSc1nc2c(c(=O)n1-c1ccc(F)cc1)SCC2)NCC1CCCO1 (stereo not given)	n	n	n	n	n	n
CN1C(=O)NC(c2ccccc2)C2=C1CN(Cc1ccccc1)C2=O (stereo not given)	n	n	n	n	n	n
COc1ccc2nc(NC(=O)C3CCCN(S(=O)(=O)c4cccc5nonc45)C3)sc2c1 (stereo not given)	n	n	n	n	70.0	n
CCN(CC)CCCNc1cc2n(c(=O)n1)CCc1cc(OC)c(OC)cc1-2	3.97	n	n	x	n	n
COC(=O)c1cc(Br)c(=O)n(CCC2=CCCCC2)c1	n	n	n	n	n	n
O=C1c2ccccc2NC(c2cccc(F)c2)N1Cc1ccco1 (stereo not given)	3.04	n	n	x	n	n
Cc1cc(C)n2nc(SCc3cc(=O)n4c(C)cccc4n3)nc2n1	n	n	28.0	n	n	n
CCOC(=O)C1(C)NC(c2ccc(OC)c(OC)c2)C2C(=O)N(CC)C(=O)C21 (stereo not given)	n	n	n	n	n	n
O=C(c1cccn2c(=O)c3cc(Cl)ccc3nc12)N1CCN(Cc2ccc3c(c2)OCO3)CC1	4.88	n	n	x	n	n
CCOC(=O)N1CCN(C(=O)c2cn(C)c(=O)c3c2c2ccccc2n3C)CC1	3.5	n	n	n	n	n
COc1cccc(Cn2c(=S)[nH]c3ccc(N4CCOCC4)cc3c2=O)c1	3.71	n	n	+	n	n
CCCn1c(=S)[nH]c2cc(C(=O)NCC3CCCO3)ccc2c1=O (stereo not given)	n	n	n	n	n	n
CCc1cc2ccc(C)cc2nc1SCC(=O)N1CCN(C(=O)c2ccco2)CC1	n	n	n	n	n	n
CCOCCCn1c(=S)[nH]c2cc(C(=O)N3CCOCC3)ccc2c1=O	n	n	n	n	n	n
CS(=O)(=O)c1nc(-c2cccs2)cc(C(F)(F)F)n1	2.2	n	n	x	n	n
CC(C)CN(C(=O)COC(=O)Cc1n[nH]c(=O)c2ccccc12)C1CCS(=O)(=O)C1 (stereo not given)	n	n	n	n	n	n
SMILES	Autofluor 339	NADH coupling	Spn PMK inh	Spn DPM-DC inh	Spn MK inh	Abs 340nm
O=C(COc1ccc(Cl)cc1Cl)Nc1ccccn1	n	n	n	n	n	n
c1ccc(-n2nnnc2SCc2cn3ccccc3n2)cc1	n	n	n	n	n	n
COc1ccc(N(CC(=O)NCc2cccs2)S(=O)(=O)c2cccnc2)cc1	n	n	n	n	47.0	n
CCC(C)(C)n1nnnc1C(c1cc2cc(C)ccc2[nH]c1=O)N1CCCC1 (stereo not given)	n	n	n	n	n	n
CCCC(=O)c1c(NC)cc(C)oc1=O	n	n	n	n	n	n
O=C(CSc1nc2ccccc2c(=O)n1Cc1ccco1)NCc1ccccc1	n	n	n	n	n	n
CN1CCN(c2nc(-c3ccccc3)c3cc(Cl)ccc3n2)CC1	n	n	n	n	n	n
COc1cc2c(cc1OC)-c1cc(Nc3ccc4c(c3)OCCO4)nc(=O)n1CC2	n	n	n	n	n	n
Cc1cc(C)n2nc(SCc3cc(=O)n4ccccc4n3)nc2n1	n	n	n	n	n	n
COc1ccc(C2NC(=O)NC3=C2CCc2ccccc23)cc1 (stereo not given)	3.75	n	n	x	n	n
C/C=C(\C)CN1CCN(c2cc(C)ccc2C)CC1	n	n	n	n	n	n
Cc1ccc(C2C3CN(C(C)C)CC=C3C(C#N)=C(N)C2(C#N)C#N)cc1 (stereo not given)	2.28	n	n	+[fluoresces]	n	n
O=c1ccsn1Cc1ccccc1	n	n	n	n	n	n
CCCCc1nc(NCC2CCCO2)c(C#N)c2c1COC(C)(C)C2 (stereo not given)	2.41	n	n	x	n	n
CN(C(=O)c1cccs1)c1ccccc1C(=O)O	2.2	n	n	x	n	n
COC(=O)c1ccc(-c2ccc(CNCC(O)c3ccccc3)o2)cc1 (stereo not given)	2.9	n	n	x	n	n
CCC(CC)C(=O)NCCc1cc2ccc(C)c(C)c2[nH]c1=O	n	n	n	n	n	n
COCCNC(=O)COC(=O)c1nsc(Cl)c1Cl	n	n	n	n	n	n
CCN1CCN(C(=O)c2cnn3c(C(F)F)cc(-c4ccc(C)cc4)nc23)CC1	2.3	n	n	n	n	n
Cc1ccc(NS(=O)(=O)c2cccc(C(=O)Nc3cc(C)on3)c2)cc1	n	n	n	n	n	n
CC1CC(C)CN(c2oc(-c3ccccc3Cl)nc2C#N)C1 (stereo not given)	3.2	n	n	x	n	n
O=C(NC1=NCCS1)c1ccc(-c2ccc(Cl)cc2)o1	2.1	n	n	x	n	n
CCOc1ccc(CCNC(=O)C2CCCN(c3nn4c(=O)cc(C)nc4s3)C2)cc1 (stereo not given)	n	n	n	n	n	n
N#Cc1nc(-c2ccco2)oc1N1CCC(C(N)=O)CC1	3.9	n	n	x	n	n
COc1ccccc1-c1nc(C#N)c(N2CCc3ccccc3C2)o1	3.9	n	n	x	n	n
O=C(Nc1sc2c(c1C(=O)O)CCCC2)c1cccs1	n	n	n	n	n	n
CC(C)(C)NCc1cccn1-c1sc2c(c1C#N)CCCC2	n	n	n	n	49	n
COc1ccc(-c2nc(CN3CCC(C(=O)NC4CCCc5ccccc54)CC3)c(C)o2)cc1OC (stereo not given)	n	n	n	n	n	n
